CtBP-E1A blk: inhibitors of CtBP/E1A interaction | activity change, % (no concentration beside the values) | actives 0.49% (n = 340,000) | AlphaScreen GST-E1A/His-CtBP binding, 1536-well; stronger effect = lower value; in the data active = activity change below about -65%; inconclusive = mostly about -30% to -63%
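GST-E1A and His-tagged CtBP (125 nM each as 5X stock) were preincubated with pin-transferred compound for 2 h at 37 °C in the dark, then glutathione donor and nickel acceptor beads were added for 1 h before AlphaScreen reading.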
Six1-Eya2 inh: inhibitors of human Six1/Eya2 interaction; actives 0.56% (n = 360,000); activity change, % (concentration not given with the values); Q15475+O00167; AlphaScreen GST-Six1/His-Eya2 binding, biochemical; stronger effect = lower value; in the data active = activity change below about -65%; inconclusive = mostly about -30% to -63%
Target sequence (O00167 whole entry, looked up): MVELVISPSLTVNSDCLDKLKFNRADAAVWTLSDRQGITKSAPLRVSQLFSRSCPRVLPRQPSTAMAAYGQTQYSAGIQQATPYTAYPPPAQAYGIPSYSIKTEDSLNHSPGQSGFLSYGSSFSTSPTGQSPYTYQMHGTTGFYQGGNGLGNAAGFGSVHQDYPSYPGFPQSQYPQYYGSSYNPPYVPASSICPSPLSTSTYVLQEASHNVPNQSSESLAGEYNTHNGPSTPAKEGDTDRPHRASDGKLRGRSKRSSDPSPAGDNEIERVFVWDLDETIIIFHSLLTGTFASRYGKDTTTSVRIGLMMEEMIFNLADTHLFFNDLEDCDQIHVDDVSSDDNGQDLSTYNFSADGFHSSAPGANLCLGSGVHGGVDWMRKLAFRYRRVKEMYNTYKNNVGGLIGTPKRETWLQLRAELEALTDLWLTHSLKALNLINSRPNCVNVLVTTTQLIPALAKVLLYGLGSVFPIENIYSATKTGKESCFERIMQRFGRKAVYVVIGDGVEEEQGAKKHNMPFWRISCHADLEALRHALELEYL
Target sequence (Q15475 whole entry, looked up): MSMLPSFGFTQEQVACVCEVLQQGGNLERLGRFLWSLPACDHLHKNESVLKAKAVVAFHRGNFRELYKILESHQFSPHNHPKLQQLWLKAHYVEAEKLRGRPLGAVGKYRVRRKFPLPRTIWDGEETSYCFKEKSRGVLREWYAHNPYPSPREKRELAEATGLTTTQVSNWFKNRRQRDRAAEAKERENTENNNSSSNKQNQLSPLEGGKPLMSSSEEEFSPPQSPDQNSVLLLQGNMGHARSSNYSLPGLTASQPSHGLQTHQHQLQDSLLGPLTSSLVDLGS
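AlphaScreen luminescence read after one hour at 37 °C in darkness. Pin-transferred compounds met GST-Six1 and His-Eya2 protein (5X stock 250 nM/500 nM) plus glutathione donor and Ni-chelate acceptor beads (5X, 50 ug/mL).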
IL-1B inflam inh: inflammasome signaling inhibition, IL-1 beta readout | AID 743279 | THP-1 LPS/ATP IL-1B secretion, AlphaLISA, 16 h; stronger effect = lower value | actives 4.7% (n = 360,000) | activity change, % at 57.5 µM; in the data active = activity change below about -50%; inconclusive = mostly about -30% to -49%
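Secreted IL-1B measured by AlphaLISA bead assay after 16 h compound exposure of THP-1 cells; compounds (final up to 57.5 uM) added 1 h before LPS (250 ng/mL) and ATP (1.25 mM) stimulation; lower signal means less secretion.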
TDP1 cell noCPT: qHTS for Inhibitors of human tyrosyl-DNA phosphodiesterase 1 (TDP1): qHTS in cells in absence of CPT | DT40 Tdp1-/- hTDP1 cells, no CPT, ATP luminescence, 48 h | actives 15% (n = 420,000) | AID 686978, 2013 | Potency, µM (series often up to 46.2 µM), for inactives: at the highest dose activity change, negative = growth inhibition, actives largely listed as inhibitors; note: potency is the fitted concentration of half-maximal effect; nearly all actives have a fitted effect of over 55% in size
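Cells were dispensed at 400 per well, compounds added by pin tool, plates incubated ≥48 hr at 37 °C, then CellTiter-Glo added for 30 min at room temperature before luminescence reading. Line: DT40 Tdp1-/- complemented with hTDP1; camptothecin omitted.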
TDP1 block: TDP1 (human) enzyme inhibition; Q9NUW8; Potency, µM (top dose mostly 130 µM), inactives show at the highest dose activity change, negative = inhibition, hits mostly inhibitors; recombinant TDP1, AlphaScreen DNA substrate cleavage; actives 0.28% (n = 350,000); note: potency is the fitted concentration of half-maximal effect; nearly all actives have a fitted effect of over 40% in size
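Enzyme-compound mixtures sat 15 min at room temperature, followed by a 5 min reaction with 15 nM final substrate and 10 min with AlphaScreen beads. Recombinant human Tdp1 was used at 1 nM final.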
TDP1 cell CPT: DT40-hTDP1 cell growth loss with CPT. Potency, µM (highest dose often 46.2 µM), for inactives: at the top dose activity change, negative = growth inhibition, most hits filed as inhibitors. AID 686979. actives 12% (n = 420,000). chicken DT40 Tdp1-/-;hTDP1 cells + 20 nM CPT, ATP luminescence, 48 h; note: potency is the fitted concentration of half-maximal effect; nearly all actives have a fitted effect of over 55% in size
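Cell growth measured by CellTiter-Glo luminescence after a minimum 48 h, 37 C compound exposure with 20 nM CPT in Tdp1-knockout DT40 cells stably expressing hTDP1, seeded 400/well; qHTS titration format.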
Numbers without * were called inactive; ? = inconclusive; / = no result given; [ ] = remark or other dose. The list is not random: actives were taken first. Their share in the collection is about 18%. Unless noted, calls come from the whole dose curve; as a rule, active = well fitted curve in the direction sought with a large enough effect; inconclusive = small, poorly fitted or top-dose-only effect, or another doubt; inactive = no such curve, though single readings can be large; an effect the other way counts as inactive or inconclusive. % is set by controls: 0 for no effect and ±100 for the full control effect.

SMILES	CtBP-E1A blk	Six1-Eya2 inh	IL-1B inflam inh	TDP1 cell noCPT	TDP1 block	TDP1 cell CPT
Cc1[nH]c2ccccc2c1CN1CCC(CO)(Cc2ccccc2)CC1	-12	-6	-16	?	10%	13µM*
CCCCNC(=O)c1onc(CSc2nc3ccccc3[nH]2)c1C(=O)NCCCC	3	-1	-24	?	/	?
CS(=O)(=O)Nc1cccc(-c2nc(Nc3ccccc3)c3ccccc3n2)c1	/	/	/	4.6µM*	-6%[56.1 µM]	9.2µM*
O=c1c2ccccc2[nH]c(=S)n1CCN1CCc2ccccc2C1	-1	-11	9	-15%	4%	-17%
C/C=C(\C)C(=O)OC1[C@H](OC(C)=O)C2(CO)C(CC1(C)C)C1=CCC3C4(C)CCC(O[C@@H]5O[C@H](C(=O)O)[C@@H](O[C@@H]6O[C@H](CO)[C@@H](O)[C@H](O)[C@H]6O)[C@H](O)[C@H]5O[C@H]5O[C@H](CO)[C@@H](O)[C@H](O)[C@H]5O)[C@](C)(CO)C4CCC3(C)[C@]1(C)C[C@H]2O (stereo not given in full)	5	1	-105*	15µM*	/	12µM*
COc1ccc(S(=O)(=O)N(C)C)cc1NCC(=O)Nc1ccc(Br)c(C)c1	-5	-2	2	18µM*	5%	?
CC(C)=CCn1c2ccc(NC(=O)NCc3ccc(F)cc3)cc2c(=O)n1C	1	2	68	1.6µM*	/	2.1µM*
O=C(CCl)N1c2ccccc2CCc2ccccc21	/	/	/	/	3%	/
Cc1cc(C)c2c(n1)nn1c(NCCCN3CCOCC3)cc(C)nc21	-2	0	-10	-2%	/	-27%
Cn1c(=O)nc2n(Cc3ccccc3)c3ccccc3cc-2c1=O	9	-6	32	?	-4%	6%
CCc1ccc(CN(C(=O)Nc2cccc(Cl)c2)c2ccccn2)cc1	/	/	/	?	-13%	18µM*
COc1cc(C(=O)N/N=C(\C)c2ccccn2)cc(OC)c1OC	-4	-8	32	8.2µM*	7%	12µM*
O=c1cnc2cnc(Oc3cccc(Cl)c3)nc2n1Cc1ccc(F)cc1	/	/	/	23µM*	/	?
NC1=NC(c2cccc(Cl)c2)N(CCc2ccc(F)cc2)C(N)=N1 (stereo not given)	-20	3	/	23µM*	/	?
COc1cc(/C=C/C(=O)N2CCOCC2)ccc1OCc1ccccc1	11	0	-1	?	3%	?
N#Cc1ccc(-c2cccs2)nc1SCc1c(F)cccc1Cl	/	/	/	0.65µM*	-3%	0.82µM*
COc1cccc(-n2nnnc2SCC(=O)Nc2ccc(C(C)=O)cc2)c1	1	0	24	23µM*	5%	26µM*
CC(c1ccon1)N(C)Cc1cn(Cc2ccccc2)nc1-c1ccc2c(c1)OCO2 (stereo not given)	-12	-1	-29	?	3%	18µM*
O=C(Cc1coc2ccc3ccccc3c12)NCc1ccccc1	-2	-2	13	?	3%	?
C/C(=N\NC(=O)c1ccccc1C)c1ccc(NC(=O)c2cccs2)cc1	7	-8	3	?	0%	?
c1cc2c3c(cccc3c1)C(N1CCCCCC1)=N2	1	-10	5	-22%	1%	-3%
Cc1ccccc1NC(=O)c1ccccc1NC(=O)Cc1cccc2ccccc12	/	12	-5	?	3%	-25%
CCCC(=O)Nc1nc2ccc(S(=O)(=O)N3CCCCC3)cc2s1	-2	1	30	1.3µM*	3%	1.3µM*
CCCn1c(-c2ccc(F)cc2)nc2c(NCCCN(CC)CC)nc(C)nc21	/	/	/	/	10%	/
CCOc1cc(C=O)ccc1OCCSc1ccc(Cl)cc1	35	34	-4	-27%	/	-19%
COc1ccc(S(=O)(=O)N(CC(=O)Nc2cc(C)cc(C)c2)c2ccc(Cl)cc2)cc1	/	/	/	23µM*	/	?
